# From PubChem BioAssay
# CtBP-E1A inh: qHTS Assay for Inhibitors of the CtBP/E1A Interaction. hit rate 0.49% among 340,000. AlphaScreen GST-E1A/His-CtBP binding, 1536-well; active compounds read low. AID 651724, 2012. activity change, % (no concentration beside the values); in the data active = activity change below about -65%; inconclusive = mostly about -30% to -63%
#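 In 5 uL wells, 23 nL compound meets equimolar GST-E1A and His-CtBP (5X stock 125 nM each) for 2 h, 37 °C. Beads (5X, 50 ug/mL) then 1 h, 37 °C, dark.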
# Six1-Eya2 blk: qHTS Assay for Inhibitors of the Six1/Eya2 Interaction | Homeobox protein SIX1 (Homo sapiens) + Protein phosphatase EYA2 (Homo sapiens), … | AlphaScreen GST-Six1/His-Eya2 binding, biochemical; active compounds read low | activity change, % (concentration not given with the values) | hit rate 0.56% among 360,000; in the data active = activity change below about -65%; inconclusive = mostly about -30% to -63%
#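 GST-Six1 + His-Eya2 (5X stock: 250/500 nM); Tris pH 8.0, 300 mM NaCl, 0.05% BSA, 0.02% Tween 20; GSH donor/Ni acceptor beads; 1 h 37 °C dark; AlphaScreen readout.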
# Gal4-VP16 FLuc: VP16 counterscreen qHTS for inhibitors of ROR gamma transcriptional activity. Drosophila S2 Gal4-VP16 UAS-luciferase, luminescence, 20 h. Potency, µM (top dose mostly 53.6 µM), for the others: at the top dose activity, negative = inhibition, actives largely listed as inhibitors. hit rate 3.5% among 310,000;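 note: Gal4-VP16 expression switched on by copper sulfate through the metallothionein promoter; potency is the fitted concentration of half-maximal effect; nearly all actives have a fitted effect of over 50% in size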
# PKM2 activator: qHTS Assay for Activators of Human Muscle isoform 2 Pyruvate Kinase. Pyruvate kinase PKM (Homo sapiens), P14618. purified PKM2, Kinase-Glo ATP luminescence, activation; response scale: 0% is enzyme alone, no compound. Potency, µM (top dose mostly 57.5 µM), inactives show at the top dose activation, usual class: activators. hit rate 0.34% among 260,000. AID 1631, 2009; note: potency is the fitted concentration of half-maximal effect; nearly all actives have a fitted effect of over 55% in size
# Target sequence (P14618 whole entry, looked up, canonical isoform): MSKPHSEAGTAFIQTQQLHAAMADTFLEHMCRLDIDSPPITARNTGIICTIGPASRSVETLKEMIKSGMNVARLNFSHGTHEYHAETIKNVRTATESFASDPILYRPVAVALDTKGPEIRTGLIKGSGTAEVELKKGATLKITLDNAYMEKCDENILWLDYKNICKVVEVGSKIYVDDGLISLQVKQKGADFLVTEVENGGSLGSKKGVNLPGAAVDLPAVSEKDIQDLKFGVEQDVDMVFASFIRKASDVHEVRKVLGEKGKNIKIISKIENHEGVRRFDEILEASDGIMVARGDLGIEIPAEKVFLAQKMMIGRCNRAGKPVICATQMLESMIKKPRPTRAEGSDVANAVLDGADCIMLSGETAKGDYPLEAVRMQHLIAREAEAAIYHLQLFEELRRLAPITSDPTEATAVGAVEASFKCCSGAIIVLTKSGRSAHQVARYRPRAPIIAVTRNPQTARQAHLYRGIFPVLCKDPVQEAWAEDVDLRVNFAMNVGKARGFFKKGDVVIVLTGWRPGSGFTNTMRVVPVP
#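 Purified hPK-M2 (>95%) run at intermediate activity with 0.1 mM ADP and 0.5 mM PEP in 50 mM imidazole pH 7.2, KCl, MgCl2; 1 h room temperature. ATP formed read by Kinase-Glo luminescence; normalized to uninhibited and no-enzyme controls.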
# RORg inh: qHTS for inhibitors of ROR gamma transcriptional activity; Nuclear receptor ROR-gamma (Mus musculus), P51450; Drosophila S2 Gal4-RORgamma UAS-luciferase reporter, 20 h; Potency, µM (top dose mostly 53.6 µM), without a hit: at the top dose activity change, negative = inhibition, actives largely listed as inhibitors; hit rate 5.4% among 310,000; AID 2551, 2010; note: potency is the fitted concentration of half-maximal effect; nearly all actives have a fitted effect of over 60% in size
#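 Stable Schneider cell line, Gal4 DNA-binding domain fused to ROR gamma, UAS-luciferase. Cmpd 1 hr RT → CuSO4 700 uM final → 20 hr RT → luciferase reagent 10 min → luminescence.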
# The depositor's hits bear a star; ? = inconclusive; · = no result given; [ ] = remark or other dose. The list is not random: actives were taken first. Their share in the collection is about 5.6%. Unless noted, calls come from the whole dose curve; as a rule, active = well fitted curve in the direction sought with a large enough effect; inconclusive = small, poorly fitted or top-dose-only effect, or another doubt; inactive = no such curve, though single readings can be large; an effect the other way counts as inactive or inconclusive. % is set by controls: 0 for no effect and ±100 for the full control effect.
SMILES,CtBP-E1A inh,Six1-Eya2 blk,Gal4-VP16 FLuc,PKM2 activator,RORg inh
Cc1ccc(/C=N/NC(=O)c2ccc(C(=O)N/N=C/c3ccc(C)s3)o2)s1,-5,-4,-21%,?,8.9µM*
CO[C@H](C(=O)[C@@H](O)[C@@H](C)O)C1Cc2cc3cc(O[C@H]4C[C@@H](O[C@H]5C[C@@H](O)[C@H](O)[C@@H](C)O5)[C@@H](O)[C@@H](C)O4)c(C)c(O)c3c(O)c2C(=O)[C@H]1O[C@H]1C[C@@H](O[C@H]2C[C@@H](O[C@H]3C[C@](C)(O)[C@H](O)[C@@H](C)O3)[C@H](O)[C@@H](C)O2)[C@H](O)[C@@H](C)O1 (stereo partly specified),·,·,0.5µM*,·,0.63µM*
Cc1ccccc1/C=N/Nc1nc2ccccc2c(=O)n1O,-3,-16,?,2%,7.1µM*
CCC(CC)c1nnc(NC(=O)C2=NNC(=O)CC2)s1,0,-1,11%,-1%,-3%
COc1ccc(-c2nc3cc(NC(=S)NC(=O)Cc4ccccc4)ccc3o2)cc1,-8,-1,2.5µM*,-4%,4.5µM*
COc1ccc(OCC(=O)Nc2ccccc2C(=O)Nc2ccc(C(=O)O)cc2)cc1,2,21,5%,2%,3%
Cc1cc(NC(=O)CSc2nnc(-c3ccco3)o2)no1,-90*,-74*,0%,22%,-8%
NC(=S)N=Nc1c(O)[nH]c2ccc(F)cc12,13,-80*,?,-4%,4.5µM*
Cc1cc(C(=O)Nc2ccc3c(c2)OCCO3)c(C)o1,-10,-9,-15%,0%,-38%
CC(C)(C)C(=O)NC(=S)Nc1ccccc1F,7,-2,?,-2%,13µM*
Cc1cc(NC(=O)CCc2ccc(C)o2)no1,-18,-77*,-2%,?,-35%
CCc1nnc(NC(=O)CSc2nccn2-c2cccc(C)c2C)s1,0,2,18µM*,1%,2.8µM*
Cc1c(-c2n[nH]c(=S)n2-c2ccc(Br)cc2)nnn1-c1ccc(Cl)cc1,-5,-20,6%[10 µM],18%,-10%
COc1ccc2nc(NC(=O)c3ccccc3C(=O)O)sc2c1,10,-9,-9%,·,-4%
Cc1ccc(-c2ccc(C3C4C=CCCC4(C)C(=O)N3Cc3ccccc3)c(F)c2)cc1 (stereo unspecified),·,·,3%,·,38%
O=C(NC(=S)Nc1nc2ccc(F)cc2s1)c1ccco1,3,-2,1.8µM*,-6%,0.79µM*
CCOc1cccc(C(=O)Nc2cccc(C(C)=O)c2)c1,-11,-1,9%,-15%,3%
COc1ccc2[nH]c(=O)c3c(c2c1)OC(C)(C)C=C3,5,3,25µM*,-1%,-12%
O=C(N/N=C/C=C/c1cccc([N+](=O)[O-])c1)c1ccncc1,4,-20,?,0%,7.1µM*
O=C(N/N=C/c1ccc[nH]1)c1cc(-c2ccc(Cl)cc2)nc2ccccc12,-9,-30,5.6µM*,-1%,1.4µM*
O=c1c2cc(F)ccc2[nH]c(=S)n1Cc1ccc(F)cc1,6,1,3.2µM*,·,1.4µM*
Cc1nc2ccccc2n1C1CCN(C(=O)Nc2ccccc2)CC1,-3,3,12%,2%,15%
S=C(NCc1ccco1)Nc1ccc(Cl)cn1,-18,-14,2.8µM*,7%,2.5µM*
COCc1cc(=O)[nH]c(Nc2nc3ccccc3o2)n1,-85*,-74*,?,-7%,3.5µM*
CC(C)(C)OC(=O)[C@H](CCCCN)NC(=O)c1[nH]cnc1C(=O)N[C@@H](Cc1ccccc1)C(=O)OCc1ccccc1,-9,-9,·,·,·
SMILES,CtBP-E1A inh,Six1-Eya2 blk,Gal4-VP16 FLuc,PKM2 activator,RORg inh
C/C(=N/NC(=O)c1cc(-c2cccc([N+](=O)[O-])c2)n[nH]1)c1cccc(O)c1,·,-19,-8%,-8%,0%
Cc1ccc(NS(=O)(=O)c2ccc3c(c2)NC(=O)CCS3)c(C)c1,5,-3,-17%,·,29%
CCCCCCC(=O)NNC(=O)c1c(O)c2ccccc2n(CC)c1=O,-8,-18,?,1%,11µM*
N/C(=N\OC(=O)Cc1ccccc1)c1ccccn1,-3,0,10%,-5%,-1%
O=C(NNc1nc(-c2ccccc2)c2cc(Br)ccc2n1)c1ccc(S(=O)(=O)N2CCOCC2)cc1,6,9,13µM*,-1%,7.9µM*
C/C(=N\Nc1cc(N2CCOCC2)nc(C)n1)c1cccc([N+](=O)[O-])c1,3,-3,-1%,-3%,-8%
CC(C)=CCC/C(C)=C/CO/N=C1/C[C@@H](O)[C@@H](O)[C@@H]2[C@H]3C(=O)N(c4ccc(F)cc4F)C(=O)[C@@H]3CC[C@H]12,·,·,-6%[10 µM],·,1%[10 µM]
O=[N+]([O-])c1ccccc1/C=N/n1c(C2CCCCC2)n[nH]c1=S,-15,-18,35µM*,-19%,?
CCN(c1ccccc1)S(=O)(=O)c1ccc(C(=O)Nc2ccncc2)cc1,5,7,·,·,·
NC1=NN=C(N2N=C(c3ccco3)CC2(O)C(F)(F)F)n2ncnc2C1 (stereo unspecified),21,-71*,-10%,-4%,-4%
N=c1oc2cc(O)ccc2cc1C(=O)Nc1ccc(Br)cc1,19,18,1.8µM*,2%,1.8µM*
N#CC1=C(N)Oc2n[nH]c(-c3ccccn3)c2C1c1c(F)cccc1Cl (stereo unspecified),-5,4,8.9µM*,-3%,3.2µM*
O=C(NNC(=O)c1ccccc1OCc1ccccc1)c1ccccc1F,0,7,-14%,·,-17%
Cc1ccc(C(=O)NC(=S)Nc2cccc(NC(=O)c3ccccc3Cl)c2)cc1[N+](=O)[O-],-11,-5,4µM*,-4%,5.6µM*
CCN(CC(=O)NC(C)C)C(=O)Cc1ccc(C)c(C)c1,2,-3,13%,1%,0%
COc1cc(C(=O)NCc2nnc(SCC(=O)Nc3cc(C)on3)o2)cc(OC)c1OC,1,-2,-1%,0%,6%
Oc1ccc(/C=N/Nc2ncc(Br)cn2)c(O)c1,-92*,-88*,?,-4%,?
Cc1nnc(NC(=O)c2oc3ccccc3c2C)s1,-1,2,?,-4%,?
COc1ccc(CC(=O)Nc2cccnc2)cc1,-3,11,-7%,-8%[11.5 µM],-1%
Cc1cc(C)n2nc(C(=O)OCC(=O)N(C)C3CCCCC3)nc2n1,-3,-10,·,·,·
C=CCn1cc(/C=N\NC(=O)c2cc3c(ccc4ccccc43)o2)c2ccccc21,-2,2,-22%,-1%,5.6µM*
C/C(CC(=O)Nc1cc(Cl)ccc1Cl)=N\NC(N)=S,-13,-1,20µM*,7%,5.6µM*
COc1ccc(/C=N/NC(=O)COc2ccc(Cl)cc2Cl)cc1Cn1nc(C)cc1C,·,14,?,-1%,?
CCC(=O)Nc1ccc2c(c1)nc1n2CCN(CCOC)C1,·,-2,10%,·,1%
CCCCn1c(=O)[nH]c(=O)c2c1nc(Cn1ncc(Cl)c(Cl)c1=O)n2CCC,3,-13,7.9µM*,2%,16µM*
Cc1ccc(-c2nc3c(c(=O)[nH]c(=O)n3Cc3ccccc3)n2C)o1,·,-15,-10%,?,?
CC(C)(C)C(=O)N1CCN(C(=O)c2ccco2)CC1,-16,6,0%,6%,7%
